# Results as given in the OligoGym collection.
# Key:
# Experiment in all cases: pooled miR-30 sensor sort-seq; sequence = guide strand
# Conditions in all cases: shRNA
# SPSB2 = target: SPSB2
# SPOCK1 = target: SPOCK1
# SPRR2B = target: SPRR2B
# SPOPL = target: SPOPL
# Further: reference of the scale not given here.
sequence,measurement,setting,value
TAGTGGTCAGTCTGCAGCGGGG,sensor-assay potency score (higher = more potent),SPSB2,-1.67
TAATCATCGTCTCGAAAGCGGT,sensor-assay potency score (higher = more potent),SPOCK1,-1.33
TTCATATTCTAGGTCATCCAGC,sensor-assay potency score (higher = more potent),SPOCK1,-0.469
TTGACCTCGATGTTCTCTGAAC,sensor-assay potency score (higher = more potent),SPSB2,-1.03
ATACTTTGGCTGGCAGGGTGGG,sensor-assay potency score (higher = more potent),SPRR2B,-1.37
TTTACTACTTTAACCTGTGTGT,sensor-assay potency score (higher = more potent),SPOPL,-0.00218
